Screen size: about 53,000 sequences; about 3,700 (7%) were called active. Many of the other results were omitted from the sample, so actives are more common in it than they were. A number with no mark means an inactive call.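 Rule for the calls: active = gene knockdowns whose robust z-score for IL-1 alpha signal is at least 2 or at most -2, so actives lie on both sides; inactive = the rest.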
Assay: Components of the Cytosolic LPS Sensing Pathway: Gene Identification via Genome-wide siRNA Screen;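 note: robust z of the log signal after scaling to non-targeting control siRNA wells of the plate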
Settings: RAW264.7 macrophages, IL-1a HTRF, actives lie on both sides, screened at 100 nM (by protocol), cells primed 5 h with Pam3CSK4 first
How it was run: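 RAW264.7; siRNA 100 nM final, RNAiMAX, 48h 37 degrees C; Pam3CSK4 5 h; LipidA + TransIT-TKO 24 h; IL-1a HTRF; CellTiter-Glo viability; robust z vs negative-control median.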

Sequence	z-score
GGAAGUUCAUCAUGAUAUCTT against Cxadr	-0.108
GGUCUGAGCCUUGUCUUUATT against Pdx1	2.92 (active)
GCCAAUGACCCAAAUUCUATT against Ppip5k1	0.812
GGUCAAGUCAGCAUUCCUGTT against Hspbp1	-1.78
GGAUCAUUUGAAAUUGCUGTT against Dmac2l	2.88 (active)
GGUGCAAUCAGCUUUCCACTT against Olfr1336	2.26 (active)
GGAAUUUGAAUCACGUUUGTT against Hprt	1.72
GCUCAUCGUGUUUUCAACCTT against Cbr3	-0.034
GGAGUGCUGAUAAAAGAAGTT against Atp5mpl	-0.952
GGAAGAAAUGAUGAAUGACTT against Chmp2a	2.36 (active)
GGUAAUUCAGUCUUAUACATT against Pcdhb21	3.2 (active)
CCCGACCUCAACAUUUGUATT against Bmp2k	-0.265
CGACUUCGCCUUAUGAGAUTT against Tst	-1.19
CCCGUAAGGUAACAAACCGTT against Polr3k	-1.14
GGUAGAAUACGUGUUCCUGTT against Cacna1f	2.79 (active)
GGUUCCUUUAACUUUGGUUTT against A730089K16Rik	2.18 (active)
GCCAUUCUAGGAACUCUGATT against Thrap3	-1.3
UCAGGUCGCUGCUAAACUCTT against Ccdc57	-1.26
GGACAGUAAUAUGAUGAGCTT against Lzts1	-0.943
GGGCCAUGGAUAAGAAAAATT against Psmc5	-2.61 (active)
GGUUCUCGUGUGGCACACUTT against B3gat2	0.126
GGCUUCAGAUUUCGAUAUGTT against Nfkb2	1.02

Sequence	z-score
GGUCAAGGCUGUCAAGUUGTT against Wdr45b	-0.13
GGUCCAUAACUUGUGUGCUTT against 3300002I08Rik	-0.462
GGGUUGGAUAGAAUAUUGUTT against Xk	1.4
GGGUGCUUACAGAAUAUCUTT against Ms4a19	1.07
GCUUGUAGGUGGAUACAUGTT against Slc30a4	-0.161
GGUGGAAGAGGAGAGUGAATT against Ncl	-0.284
GGAAUCAACUUGGUGGCUCTT against Rxrg	-0.0611
GCUUUCCUAGACAAUCUAUTT against Arhgap19	0.0654
GCGAGUUCGGAAGAAGUAUTT against Ddx41	-0.198
CCGAAAAUGAGAUAAAGUCTT against Polr2k	-1.88
GGAAAAACUGUGCAAAUAATT against Krt75	1.26
GGUGAAACGGGAUGUUAACTT against Ppargc1b	-0.102
GGUCGACAGUUAAAAUGAUTT against Bpifc	-0.431
GCGGCUUAUGUCUCAAAUUTT against Gcdh	2.34 (active)
GCAAAUCAUGACUAUUGUATT against Atat1	0.00079
GGCUUACCUGAACUUUCUGTT against Degs2	-0.381
GCAGACAGAAGAACACCAGTT against 1700024G13Rik	-0.177
GCGGAUUCAGCUGAUGAUGTT against Sash1	-1.32
CCCGUGCCUUCCUUAAAGCTT against Ggt6	0.327
GGAGAAGUCUUCAUUUGAATT against Tubgcp2	-0.331
CCACUACAACAACACUUAUTT against Keg1	0.84
GGAGAAAGUCUUUGUGAACTT against Lipc	-1.1

Sequence	z-score
GUCCGUCUCGGAGAAAUGUTT against Ccdc106	-2.28 (active)
GAUGUACGAUCUGGUGGUGTT against Exosc6	2.73 (active)
GAACAUGGAAAGCAGCAUUTT against Lce1m	-0.757
GGUACCUGAGGUAGAAAAGTT against Pnma3	-2.5 (active)
GCCUUCAAGCCAAAGAUAGTT against Lin54	-0.582
CCCUGCUGGUUGGUAAUCATT against F830005K03Rik	0.548
GGUGAAAACGUGGUUCCAGTT against Bsx	-0.0072
GGAAUGCAUGCUAAUUCAGTT against Thsd1	1.1
GGAAAAAAAAAAGCAGUGATT against Phactr4	0.662
GGGUUGAAUAUGUAGCUUGTT against Dsg1a	0.697
GCUUGAUGGUAAAAAGGUUTT against Atl1	-1.18
GGUUGAAGAUGAAAGAAGATT against Sin3a	0.132
GGAGUUUCAGCAGUCGUGATT against Prkrip1	-0.94
GCCUGAAUUCCACUACUCGTT against Def8	0.551
GCUGGGUCAAACAUGACGUTT against Klhl17	0.452
GCUCAUUCUUACCAAUCUCTT against Vsig2	-2.25 (active)
CCAGCUUCCUCGUAAGUGATT against Hsf4	-1.71
CCAAUGGCGAGACAACUACTT against Aldoa	0.182
GGACUUUGAAGAACUAAGUTT against Tfrc	1.01
GGGUAUAGGGAUGGUGAAUTT against Ppil1	0.834
GGCAGAAUGGGAAAUGUAUTT against Htr7	-0.841
GCUUAGAAAUCUUAUCCCATT against Hnrnpc	-1.19

Sequence	z-score
GGGAGAUUCAUUUUCCCAGTT against Rnf43	0.0663
CCAGCAUGCAUGAACGAGUTT against Carnmt1	0.508
CCCAAUUCCUUAACUAUUATT against Cd209a	1.02
GCUCAAAUCGUACAAGUGUTT against Panx1	0.214
GGGUUUCUGACCCUUGGUUTT against Vmn1r220	-1.42
GCUAUAUUGUUAGCACACATT against Hmgn2	0.326
GGGCCUGAUUUGUCCUCACTT against Sytl1	-1.57
GCUGAAUGGAAGGAAGUUGTT against Wdr83os	-1.32
GGAAGCAUUCCAAUGGUAGTT against Cyp2c39	-0.532
GCAAUGCAUGAAGACUCGUTT against Ecsit	0.835
CCAUUGGAUUGGAACUGGATT against Dhx57	-0.288
GGAAGAGGACCAAAGUGCUTT against Pnpla7	1.75
GCAUGCAUGCUAUUGUUUUTT against 4931431C16Rik	0.336
GCGCAUAUUUUAUCAACUCTT against Plcb3	0.38
GCUGUACUAUCUUUUUCAUTT against Olfr165	-0.0549
GGAUUUGAGCGAUAUGAGCTT against Tex12	-3.29 (active)
CCCUCAUUUACUCUAGUAATT against Defb12	0.714
CCAUAGGUAUCAUUGCAAGTT against Tas2r139	-2.16 (active)
GGAACCUAUGGAAGGCGUATT against Ino80b	2.64 (active)
GAUCUUAGCUGUGUGUGUGTT against Pf4	-2.57 (active)
GGAAUACGUAUACUUCAGCTT against Dipk1c	0.495
CCCACAGAAUCACUCCAAGTT against Utp14a	-0.211

Sequence	z-score
GGAAGAUUCCGACUUUAUUTT against Irs4	0.69
GCUGCUAGCAAAAAGAACUTT against Yaf2	2.24 (active)
GCACCUGGGCCUUUGAAUATT against Hes2	-0.754
GGAUAACCGCCAAUAAAAATT against Msantd3	0.255
GACUCUAAACCUAGCAGCGTT against Basp1	-2.34 (active)
GGCAUUUCAACUGGACCCATT against Lamb1	-2 (active)
GGUAGUAGGAGUUUCCUACTT against 4933414I15Rik	1.44
GGCAGAAUACUAUAUAUAGTT against Tmx2	0.879
CCAAUUACCUGAAUAAAGCTT against Epb41l5	1.19
GGACAAAGCAAUCCACAUCTT against Wdr55	-0.564
CCACAUCUGAGACUAUUCATT against Crhr1	2.46 (active)
GGACUACCAAUACGAACUGTT against Il23a	2.22 (active)
GGUAAAAGUGGGUAGGAAATT against Ptprh	0.595
GCAUACAAUCAUGUAAGAGTT against Adprh	0.0994
GCAUCAUGAGUCCCAUUCUTT against Olfr385	-0.276
GCUUGGCUUCAGCAUAUGCTT against Phox2b	-0.867
GCCAAGCCAUCUCAUUAAATT against Wdr18	-0.724
GGCAAUUGUCUCAUUCUGATT against Olfr631	0.806
GGAAGAUAAUAUCCUUUGGTT against Olfr734	-1.02
GGCAGUUGUGAACUUUCUCTT against Telo2	0.243

Reference: PubChem BioAssay AID1508600 (Functional Genomics Laboratory (NCATS/FGL), 2020)
